# PubChem BioAssay
# “And” between values parts separate entries of the source, which are not always exact repeats. Equal values may be shown once. The source holds several records for some structures; these can differ, active in one and inactive in another. The source made the active and inactive calls. Cut-off read from the data, not from the text of the source, unless noted: active = inhibition above about 80%; inactive = the rest. Where a SMILES comes first, the peptide text is derived from it. The star is where a group is joined. Cbz = O=C(OCc1ccccc1)*
# Key:
# [1] = growth inhibition, single agents and combos, LFS_MB_1R, cell-based, cisplatin or BGB combos, synergistic combos for chromothripsis tumors (AID 1671452); settings: LFS_MB_1R medulloblastoma cells, stronger effect = higher value;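 note: cells exposed for 96 hours before readout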
# [2] = growth inhibition, single agents and combos, CRL2098, cell-based, BGB or cisplatin IC20 combos, synergistic combos for chromothripsis tumors (AID 1671454); settings: CRL2098 osteosarcoma cells, drug combinations, stronger effect = higher value;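 note: cells exposed for 96 h before readout; 0% = vehicle DMSO and 100% = killing by high DMSO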
# [3] = growth inhibition, single agents and combos, HD-MB03, cell-based, BGB or cisplatin IC20 combos, synergistic combos for chromothripsis tumors (AID 1671455; in the data active = inhibition above about 83%;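 note: 0% = vehicle DMSO and 100% = high DMSO as cytotoxic control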); settings: HD-MB03 medulloblastoma cells, stronger effect = higher value
# [4] = growth inhibition, single agents and combos, UWB1.289, cell-based, BGB or cisplatin combos, synergistic combos for chromothripsis tumors (AID 1671456); settings: UWB1.289 ovarian carcinoma cells, stronger effect = higher value;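 note: cells exposed to compound for four days; 0% = vehicle DMSO and 100% = killing by high DMSO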
# [5] = growth inhibition, single agents and combos, LFS_MB_2R, cell-based, cisplatin combos, synergistic combos for chromothripsis tumors (AID 1671457); settings: LFS_MB_2R medulloblastoma cells, stronger effect = higher value;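 note: cells exposed to compound for four days before readout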
# [6] = UWB1.289_BRCA1 ovarian cancer growth, cell-based, BGB or cisplatin combinations (AID 1671459); settings: UWB1.289 BRCA1 ovarian carcinoma, drug combinations, stronger effect = higher value
# [7] = drug combination toxicity in non-malignant astrocytes – cell-based, BGB or cisplatin IC20 combos, cytotoxicity control for chromothriptic childhood tumor combination screen (AID 1671460); settings: Human astrocytes, viability inhibition, drug combinations, at 0.5 µM, stronger effect = higher value;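 note: cells exposed to compounds for 96 hours before viability readout; 0% = vehicle and 100% = killing control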
# [8] = RCMB18 cell growth, single agent and combined, cisplatin and BGB IC40 combos (AID 1671462); settings: RCMB18 medulloblastoma cells, stronger effect = higher value;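 note: cells exposed to compound for four days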
# [9] = CRL1545 cell growth, single agent and combined, cisplatin and BGB IC20 combos (AID 1671464); settings: CRL1545 osteosarcoma cells, stronger effect = higher value;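 note: cells exposed to compound for 96 hours before readout; 0% = vehicle DMSO and 100% = high DMSO killing control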
# [10] = molecular target: NAD(+) hydrolase SARM1 (Homo sapiens) (UniProt Q6SZW1); assay: blocking NAD cleavage by SARM1 SAM-TIR – cell lysate, NAD-Glo luminescence (AID 1508614;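 active = compound whose remaining NAD level is above about 45 nM, limit read from the data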;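 note: higher remaining NAD means stronger inhibition of SARM1 NADase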); settings: SAM-TIR HEK293T lysate NADase, at 1 µM, stronger effect = higher value
# [11] = liver-stage malaria parasite load reduction – cell-based, known kinase inhibitor set, luminescence, hepatoma host viability (AID 624392; call rule not given here;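 note: infected cells incubated roughly two days before readout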); settings: Plasmodium liver stage in hepatoma cells, luciferase luminescence, concentration not given here; liver cell % of control: measured here: host liver cell viability; parasite % of control: stronger effect = lower value
# [12] = chitosan synthesis blockers in C. neoformans – flow cytometry, Cibacron Brilliant Red staining (AID 1347148; call rule not given here;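 note: compound exposure lasted three days at 37 degrees C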); settings: Cryptococcus neoformans chitosan, stronger effect = lower value; at 10 µM unless noted
# [13] = galactose survival enhancers in mitochondrial complex I cybrids – cell-based, galactose medium, ATP luminescence, primary screen (AID 1645843;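 active = z-score of at least 1.8 in each of two replicates, scored against plate mean and spread of sample wells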;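 note: positive z means more ATP and so rescue of galactose-driven cybrid death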); settings: complex I mutant cybrid cells, 72 h, stronger effect = higher value
# [14] = system: Hepatitis C virus NS3 helicase; assay: blockers of NS3h binding to ssDNA – biochemical, fluorescence polarization, LOPAC1280 library, primary screen (AID 687035; in the data active = inhibition above about 37%); settings: Purified HCV NS3 helicase, Cy5-dT15 ssDNA binding fluorescence polarization; stronger effect = higher value; concentration not given here
# [15] = compounds altering Cy5-DNA-NS3h complex signal – biochemical, LOPAC1280, artefact control for HCV NS3 helicase inhibitor project (AID 687037; call rule not given here); settings: Cy5-DNA-NS3h complex fluorescence interference counterscreen
# [16] = compounds altering viability of human ES cells (AID 493140; call rule not given here;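 note: cells exposed to compounds for four days before counting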); settings: human embryonic stem cell survival screen; stronger effect = higher value
# [17] = measured here: combination with BGB IC40, at 0.05 µM
# [18] = measured here: combination with cisplatin, at 0.5 µM
# [19] = measured here: combination with cisplatin, at 5 µM
# [20] = measured here: combination with BGB at IC20, at 0.5 µM
# [21] = measured here: combination with cisplatin at IC20, at 0.5 µM
# [22] = measured here: combo with BGB at IC20, at 0.5 µM
# [23] = measured here: combo with cisplatin at IC20, at 0.5 µM
# [24] = measured here: inhibition with BGB combination, at 0.05 µM
# [25] = measured here: inhibition with cisplatin combination, at 0.05 µM
# [26] = BGB combination, concentration series, at 5 µM
# [27] = cisplatin combination, concentration series, at 5 µM
# [28] = measured here: combo with BGB IC20
# [29] = measured here: combo with cisplatin IC20
# [30] = measured here: BGB IC40 combination, at 0.05 µM
# [31] = measured here: with BGB IC20 combination, at 0.5 µM
# [32] = measured here: with cisplatin IC20 combination, at 0.5 µM
# NAD(+) hydrolase SARM1 (Homo sapiens), sequence (Q6SZW1 whole entry, looked up): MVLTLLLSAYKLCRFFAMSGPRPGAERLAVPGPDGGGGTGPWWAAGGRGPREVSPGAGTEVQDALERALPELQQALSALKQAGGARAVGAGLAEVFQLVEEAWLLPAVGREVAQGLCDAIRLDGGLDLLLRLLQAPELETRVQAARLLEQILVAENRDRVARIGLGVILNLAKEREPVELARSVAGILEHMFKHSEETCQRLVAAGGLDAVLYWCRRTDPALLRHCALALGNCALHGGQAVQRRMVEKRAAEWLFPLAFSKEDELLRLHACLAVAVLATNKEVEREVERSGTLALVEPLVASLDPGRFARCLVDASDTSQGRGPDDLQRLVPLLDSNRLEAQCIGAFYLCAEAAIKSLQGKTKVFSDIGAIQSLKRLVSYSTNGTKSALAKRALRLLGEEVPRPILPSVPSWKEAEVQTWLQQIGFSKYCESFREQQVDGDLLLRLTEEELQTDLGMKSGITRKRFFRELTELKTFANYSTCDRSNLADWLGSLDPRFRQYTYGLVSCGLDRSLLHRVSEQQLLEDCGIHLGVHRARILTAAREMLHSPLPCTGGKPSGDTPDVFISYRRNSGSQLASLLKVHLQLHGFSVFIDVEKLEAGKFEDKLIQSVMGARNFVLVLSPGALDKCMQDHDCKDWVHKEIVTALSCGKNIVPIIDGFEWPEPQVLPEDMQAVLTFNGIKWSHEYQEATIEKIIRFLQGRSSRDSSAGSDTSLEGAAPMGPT
compound,measurement,setting,value
C[C@@H]1CN(CC(=O)Nc2ccc3c(c2)Cc2cccc(-c4cc(=O)cc(N5CCOCC5)o4)c2S3)C[C@H](C)O1,inhibition,[1]; at 0.5 µM,-8.44% (inactive) and -21% (inactive)
same,inhibition,[1]; [17],3.35% and -5.52%
same,inhibition,[1]; [18],-14.6% and -41.1%
same,inhibition,[1]; [19],-56% and -92.8%
same,inhibition,[2]; at 0.5 µM,-44.4% (inactive) and -42.5% (inactive)
same,inhibition,[2]; [20],-21.5% and -30.1%
same,inhibition,[2]; [21],-75.7% and -79.9%
same,inhibition,[3]; at 0.5 µM,-12% (inactive) and -9.56% (inactive)
same,inhibition,[3]; [22],-14.5% and -20%
same,inhibition,[3]; [23],-16.9% and 0.275%
same,inhibition,[4]; at 0.5 µM,-15.2% (inactive) and 1.44% (inactive)
same,inhibition,[4]; [24],-5.12% and -6.06%
same,inhibition,[4]; [25],-21.5% and 20.1%
same,inhibition,[5]; at 0.5 µM,-9.09% (inactive) and -22.8% (inactive)
same,inhibition,[5]; [18],-17.7% and -28.5%
same,inhibition,[5]; [19],7.16% and -9%
same,inhibition,[6]; [26],-11.5% and 19.3%
same,inhibition,[6]; at 0.5 µM,-16.3% (inactive) and -2.61% (inactive)
same,inhibition,[6]; [27],-2.71% and 10.4%
same,inhibition,[7],-26.1% (inactive) and -28.5% (inactive)
same,inhibition,[7]; [28],-42.3% and -37.5%
same,inhibition,[7]; [29],-29% and -44.1%
same,inhibition,[8]; at 0.5 µM,1.57% (inactive) and -21.5% (inactive)
same,inhibition,"[8]; cisplatin combo, at 5 µM",-0.721% and -71.8%
same,inhibition,[8]; [30],9.68% and -19.2%
same,inhibition,[8]; [18],-13.6% and -9.04%
same,inhibition,"[8]; single agent, at 5 µM",36.4% and -12.2%
same,inhibition,[9]; at 0.5 µM,5.04% (inactive) and -9.72% (inactive)
same,inhibition,[9]; [31],22% and -3.16%
same,inhibition,[9]; [32],-5.11% and -14.8%
same,inhibition,"[9]; single agent, at 0.05 µM",7.16% and -18.1%
same,inhibition,"[9]; single agent, at 5 µM",-20.2% and -4.99%
CC#CCn1c(N2CCC[C@@H](N)C2)nc2c1c(=O)n(Cc1nc(C)c3ccccc3n1)c(=O)n2C,remaining NAD,[10],10 nM (inactive)
CC(C)(C)c1nc2c3cc[nH]c(=O)c3c3cc(F)ccc3c2[nH]1,liver cell % of control,[11],205% and 286% and 305%
same,parasite % of control,[11],128% (inactive) and 18.5% (inactive) and 5.35% (inactive)
CC(C)C[C@@H](C=O)NC(=O)[C@H](CC(C)C)NC(=O)[C@H](CC(C)C)NC(=O)OCc1ccccc1 (Cbz-Leu-Leu-Leu-aldehyde),fold fluorescence,[12],10.3 [at 105.1 µM] (inactive)
Cc1[nH]c2ccccc2c1CCNCc1ccc(/C=C/C(=O)NO)cc1,inhibition,[1]; at 0.5 µM,93.3% (active) and 50.3% (inactive)
same,inhibition,[1]; [17],50.6% and -33.1%
same,inhibition,[1]; [18],94.8% and 59%
same,inhibition,[1]; [19],101% and 94.7%
same,inhibition,[2]; at 0.5 µM,96% (active) and 13.2% (inactive)
same,inhibition,[2]; [20],95% and 15.5%
same,inhibition,[2]; [21],96.9% and -1.5%
same,inhibition,[3]; at 0.5 µM,99.9% (active) and 93.8% (active)
same,inhibition,[3]; [22],99.8% and 96.6%
same,inhibition,[3]; [23],99.9% and 99.7%
same,inhibition,[4]; at 0.5 µM,82.2% (active) and 51.9% (inactive)
same,inhibition,[4]; [24],27.3% and -1.85%
same,inhibition,[4]; [25],42.8% and 21.6%
same,inhibition,[5]; at 0.5 µM,91.3% (active) and 29.2% (inactive)
same,inhibition,[5]; [18],101% and 47.2%
same,inhibition,[5]; [19],109% and 98.7%
same,inhibition,[6]; [26],121% and 109%
same,inhibition,[6]; at 0.5 µM,90.3% (active) and 56.4% (inactive)
same,inhibition,[6]; [27],127% and 128%
same,inhibition,[7],101% (active) and 33.3% (inactive)
same,inhibition,[7]; [28],102% and 30.8%
same,inhibition,[7]; [29],99.8% and 22.1%
same,inhibition,[8]; at 0.5 µM,91% (active) and 38.1% (inactive)
same,inhibition,"[8]; cisplatin combo, at 5 µM",99% and 97.8%
same,inhibition,[8]; [30],28.7% and -11.4%
same,inhibition,[8]; [18],95.9% and 50.4%
same,inhibition,"[8]; single agent, at 5 µM",97.1% and 93.2%
same,inhibition,[9]; at 0.5 µM,96.5% (active) and 85.3% (active)
same,inhibition,[9]; [31],95.5% and 73.9%
same,inhibition,[9]; [32],96.9% and 90.9%
same,inhibition,"[9]; single agent, at 0.05 µM",93.3% and 52.8%
same,inhibition,"[9]; single agent, at 5 µM",98.9% and 97.5%
COc1cc2nccc(Oc3ccc(NC(=O)NC4CC4)c(Cl)c3)c2cc1C(N)=O,liver cell % of control,[11],83.2% and 92.7% and 92.2%
same,parasite % of control,[11],3.46% (inactive) and 6.57% (inactive) and 21.7% (inactive)
Cn1c2ccccc2c2c3c(c4c5ccccc5n(CCC#N)c4c21)CNC3=O,fold fluorescence,[12],3.75 [at 132.1 µM] (inactive)
CC(C)=CC[C@@H](O)C1=CC(=O)c2c(O)ccc(O)c2C1=O,z-score,[13],-2.24 (inactive)
CN(C)c1ccc(C(=O)NCCCCCCC(=O)NO)cc1,inhibition,[1]; at 0.5 µM,32.4% (inactive)
same,inhibition,[1]; [17],-37.9%
same,inhibition,[1]; [18],63.6%
same,inhibition,[1]; [19],97.6%
same,inhibition,[2]; at 0.5 µM,-26.1% (inactive)
same,inhibition,[2]; [20],-83.1%
same,inhibition,[2]; [21],6.53%
same,inhibition,[3]; at 0.5 µM,47.5% (inactive)
same,inhibition,[3]; [22],38.6%
same,inhibition,[3]; [23],81.5%
same,inhibition,[4]; at 0.5 µM,31% (inactive)
same,inhibition,[4]; [24],-11.2%
same,inhibition,[4]; [25],3.19%
same,inhibition,[5]; at 0.5 µM,15.7% (inactive)
same,inhibition,[5]; [18],37.8%
same,inhibition,[5]; [19],95.1%
same,inhibition,[6]; [26],88.6%
same,inhibition,[6]; at 0.5 µM,35.3% (inactive)
same,inhibition,[6]; [27],103%
same,inhibition,[7],25.9% (inactive)
same,inhibition,[7]; [28],24.7%
same,inhibition,[7]; [29],16.4%
same,inhibition,[8]; at 0.5 µM,31.7% (inactive)
same,inhibition,"[8]; cisplatin combo, at 5 µM",93.3%
same,inhibition,[8]; [30],-8.02%
same,inhibition,[8]; [18],62.9%
same,inhibition,"[8]; single agent, at 5 µM",89%
same,inhibition,[9]; at 0.5 µM,76.1% (inactive)
same,inhibition,[9]; [31],71.1%
same,inhibition,[9]; [32],78%
same,inhibition,"[9]; single agent, at 0.05 µM",23%
same,inhibition,"[9]; single agent, at 5 µM",91.7%
CC(C)(C)c1cnc(CSc2cnc(NC(=O)C3CCNCC3)s2)o1,liver cell % of control,[11],42.1% and 45.4% and 53.6%
same,parasite % of control,[11],0.331% (inactive) and 0.54% (inactive) and 1.3% (active)
O=C1NC(=O)/C(=C/c2ccc3c(c2)OC(F)(F)O3)S1,inhibition,[14],-5% (inactive)
same,fluorescence ratio (interference),[15],1 (inactive)
same,z-score,[13],-0.34 (inactive)
O=C(Nc1cn[nH]c1-c1nc2ccc(CN3CCOCC3)cc2[nH]1)NC1CC1,liver cell % of control,[11],44.3% and 46.2% and 49.7%
same,parasite % of control,[11],0.367% (inactive) and 0.333% (inactive) and 0.278% (inactive)
C=CC(=O)Nc1cc2c(Nc3ccc(F)c(Cl)c3)ncnc2cc1C#CC(C)(C)N1CCN(C)CC1,liver cell % of control,[11],44% and 49.4% and 70.7%
same,parasite % of control,[11],0.362% (inactive) and 1.83% (inactive) and 6.99% (inactive)
CCCCC(C)(C)[C@H](O)/C=C/[C@H]1[C@H](O)CC(=O)[C@@H]1C/C=C\CCCC(=O)O,survival,[16],68.2 (inactive)
